Data on 15 compounds can be found in the supplement of paper PMC6522484.

The test system of test [1] is DLD1. The experiment in a line: cell viability (CellTiter-Glo) relative to plate median (fraction of plate median); higher = more viable cells. Conditions: 5 µM; treatment time 24 h; reporter: 7TFP. The method, boiled down:
(§1)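 Library compounds were added at a final concentration of 5 µM for 24 h to colorectal cancer cells stably transduced with a lentiviral TCF/Wnt firefly luciferase reporter. Reported values are firefly luciferase or CellTiterGlo luminescence, normalised per well to the plate median. Each value averages two independent replicates.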
A general note: In ATP-based viability assays light output follows the ATP content of the culture.

In another test the test system is HCT116. Described as above. Conditions: 5 µM; treatment time 24 h; reporter: TCF4/Wnt. The gist of the method:
as §1

Test [2] has as its system SW480. Described as above. As to conditions: 5 µM; treatment time 24 h; reporter: 7TFP. The method, boiled down:
as §1

Test [3] relates to DLD1. The experiment in a line: TCF/Wnt firefly luciferase reporter signal relative to plate median (fraction of plate median); higher = higher Wnt reporter signal. As to conditions: 5 µM; treatment time 24 h; reporter: 7TFP. The method, boiled down:
as §1
(A reporter such as luciferase makes a cellular process visible.)

Test [4] deals with SW480. The description is as above. Conditions: 5 µM; treatment time 24 h; reporter: 7TFP. The method, boiled down:
as §1

± gives the standard deviation of the averaged measurements.

For `CCOC(=O)CCCCCCCCCCCCC1C=CCC1` (stereo not given), the cell viability in the test with DLD1 [1] came out at 0.9375 ± 0.005; in the test with HCT116 it was 0.949 ± 0.07; in the test with SW480 [2] it was 0.965 ± 0.05. Also, the “TCF/Wnt firefly luciferase reporter signal” value in the test with DLD1 [3] was 0.869 ± 0.034; in the test on SW480 [4] it was 0.873 ± 0.073.

As to `CC1COc2c(N3CCN(C)CC3)c(F)cc3c(=O)c(C(=O)O)cn1c23` (stereo not given), the cell viability in the test with DLD1 [1] was found to be 0.995 ± 0.05; in the test on HCT116 it was 1.04 ± 0.16; in the test with SW480 [2], 0.91 ± 0.0099. In addition, the “TCF/Wnt firefly luciferase reporter signal” value with DLD1 [3] worked out at 0.93 ± 0.075; in the test on SW480 [4], 1.01 ± 0.088.

Take `CCN(CC)CCOc1ccc(C(=C(Cl)c2ccccc2)c2ccccc2)cc1`: the figures for the cell viability with DLD1 [1], in the test on HCT116 and with SW480 [2] were 0.983 ± 0.019, 0.971 ± 0.041 and 0.939 ± 0.073, respectively. The “TCF/Wnt firefly luciferase reporter signal” value in the test on DLD1 [3] turned out to be 0.914 ± 0.028; in the test on SW480 [4] it was 1.01 ± 0.27.

On to `CC[C@H]1C(=O)OC[C@@H]1Cc1cncn1C`, for which the cell viability with DLD1 [1] was 0.942 ± 0.097; with HCT116 it was 0.948 ± 0.13; in the test with SW480 [2] it was 1.015 ± 0.0071. Also, the “TCF/Wnt firefly luciferase reporter signal” value in the test on DLD1 [3] was 0.89 ± 0.15; in the test with SW480 [4], 0.959 ± 0.019.

As for `C/C=C(\C)C(=O)O[C@@H]1c2c(ccc3ccc(=O)oc23)OC(C)(C)[C@@H]1OC(C)=O`, the figures for the cell viability in the test with DLD1 [1], with HCT116 and with SW480 [2] were 0.969 ± 0.011, 0.92 ± 0.029 and 0.926 ± 0.047, respectively. Also, the “TCF/Wnt firefly luciferase reporter signal” value came to 0.997 ± 0.075 with DLD1 [3] and 1.09 ± 0.057 with SW480 [4].

`O=C1NCCN(C(=O)[C@H](Cc2ccccc2)NC(=O)[C@@H]2CCCN2)C1=O` [Prolyl-phenylalanyl-diketopiperazine]: the cell viability amounted to 1.04 ± 0.15 with DLD1 [1], 1.02 ± 0.035 in the test with HCT116 and 1.02 ± 0.021 in the test with SW480 [2]. Besides, the “TCF/Wnt firefly luciferase reporter signal” value was found to be 0.984 ± 0.02 with DLD1 [3] and 0.918 ± 0.0014 with SW480 [4].

Consider `Cn1c(=O)c2c(ncn2CC(O)CO)n(C)c1=O` (stereo not given), for which the results for the cell viability in the test with DLD1 [1], in the test with HCT116 and in the test with SW480 [2] were 0.916 ± 0.016, 0.996 ± 0.049 and 0.989 ± 0.03, respectively. Further, the “TCF/Wnt firefly luciferase reporter signal” value with DLD1 [3] worked out at 1.09 ± 0.14; in the test on SW480 [4] it was 1.09 ± 0.05.

For the compound `COc1cccc2c1C(=O)c1c(O)c3c(c(O)c1C2=O)C[C@@](O)(C(C)=O)C[C@@H]3O[C@H]1C[C@H](NC=O)[C@H](O)[C@H](C)O1` [Baumycin C1], the results for the cell viability with DLD1 [1], in the test with HCT116 and with SW480 [2] were 0.9535 ± 0.0021, 0.838 ± 0.081 and 0.9955 ± 0.0035, respectively. Besides, the “TCF/Wnt firefly luciferase reporter signal” value with DLD1 [3] was determined as 0.955 ± 0.042; in the test with SW480 [4] it was 1.05 ± 0.057.

On to `COc1ccc2ccc(=O)oc2c1CC=C(C)C`, for which the cell viability in the test on DLD1 [1] is 1.04 ± 0.13; with HCT116 it was 1.01 ± 0.026; in the test with SW480 [2], 0.985 ± 0.036. Further, the “TCF/Wnt firefly luciferase reporter signal” value was determined as 1.01 ± 0.033 in the test on DLD1 [3] and 0.99 ± 0.071 with SW480 [4].

With `CC12CCCC(O)(C1)C1CC(C)(C)C1CC2` (stereo not drawn) [beta-CARYOPHYLLENE ALCOHOL], the cell viability with DLD1 [1] is 0.91 ± 0.072; in the test on HCT116, 1.12 ± 0.14; in the test on SW480 [2], 1 ± 0.04. Moreover, the “TCF/Wnt firefly luciferase reporter signal” value in the test with DLD1 [3] was found to be 1.1 ± 0.028; with SW480 [4], 1.04 ± 0.028.

`O=c1cc(-c2ccc(O)cc2)oc2cc(O[C@@H]3O[C@H](CO)[C@@H](O)[C@H](O)[C@H]3O)cc(O)c12`: the cell viability in the test with DLD1 [1] turned out to be 0.924 ± 0.044; with HCT116, 1.06 ± 0.093; in the test on SW480 [2] it was 1 ± 0.038. Moreover, the “TCF/Wnt firefly luciferase reporter signal” value was 1.02 ± 0.059 in the test on DLD1 [3] and 1.07 ± 0.078 with SW480 [4].

As for `O=C(CCCN1CC=C(n2c(=O)[nH]c3ccccc32)CC1)c1ccc(F)cc1`, the cell viability in the test on DLD1 [1] was found to be 0.995 ± 0.0071; in the test on HCT116, 0.868 ± 0.025; with SW480 [2], 0.994 ± 0.023. Also, the “TCF/Wnt firefly luciferase reporter signal” value with DLD1 [3] is 0.829 ± 0.061; with SW480 [4], 0.895 ± 0.088.

`CC1(C)O[C@@H]2[C@@H](CO[C@@]3(COS(N)(=O)=O)OC(C)(C)O[C@@H]23)O1`: the cell viability in the test with DLD1 [1] amounted to 0.925 ± 0.042; in the test with HCT116 it was 1.04 ± 0.014; with SW480 [2] it was 1.03 ± 0.052. Moreover, the “TCF/Wnt firefly luciferase reporter signal” value was 1.12 ± 0.11 in the test on DLD1 [3] and 0.845 ± 0.12 in the test with SW480 [4].

On to `COc1c(O)cc(O)cc1O`, for which the cell viability with DLD1 [1] was determined as 1.01 ± 0.04; in the test with HCT116 it was 0.694 ± 0.33; in the test on SW480 [2], 1.01 ± 0.021. For the same compound, the “TCF/Wnt firefly luciferase reporter signal” value in the test on DLD1 [3] turned out to be 1.09 ± 0.064; in the test on SW480 [4], 1.03 ± 0.042.

Regarding `O=C(O[C@@H]1Cc2c(O)cc(O)cc2O[C@@H]1c1cc(O)c(=O)c2c(O)c(O)cc([C@H]3Oc4cc(O)cc(O)c4C[C@H]3OC(=O)c3cc(O)c(O)c(O)c3)c2c1)c1cc(O)c(O)c(O)c1`, the values for the cell viability in the test on DLD1 [1], in the test with HCT116 and in the test with SW480 [2] were 0.996 ± 0.035, 0.9235 ± 0.0064 and 1.045 ± 0.0071, respectively. Moreover, the entries for the “TCF/Wnt firefly luciferase reporter signal” value in the test on DLD1 [3] and with SW480 [4] were 0.903 ± 0.041 and 1.04, respectively.
